Laboratory results from ChEMBL document CHEMBL5606460, “ASAP - DENV-2 NS2B-NS3 protease fluorescence single point” (2024).
Among all 2,000 compounds or so, about 110 (5.5%) showed an effect of 50% or more. The entries come from a sample that favours strong results as a whole.

Target: Genome polyprotein (dengue virus type 2) (UniProt P29990)
[1] = Thailand/16681/1984, Concentration 25.0 uM, Number of replicates 1.0

Work on `Cc1nc(C2CCN(C(=O)c3ccn([C@H]4CCCNC4)n3)CC2)n[nH]1` yielded an inhibition (Thailand/16681/1984, Concentration 49.5 uM, Number of replicates 2.0, Standard deviation 0.8219326667939915 %) of -4.42%, an inhibition (Thailand/16681/1984, Concentration 99.01 uM, Number of replicates 2.0, Standard deviation 0.15240671313806178 %) of -3.84% and an inhibition (Thailand/16681/1984, Concentration 198.0 uM, Number of replicates 2.0, Standard deviation 2.223365450237249 %) of -4.59%.

`O=Cc1ccc(N2CCC(C(=O)NCCc3cccc(Br)c3)CC2)cc1` was tested, and the inhibition [1] was 11.8%.

In the case of `O=Cc1ccc(N2CCC(C(=O)N3CC4C[C@H]5CC3C[C@H](C4)C5)CC2)cc1`, the inhibition [1] is reported as 14.5%.

For `O=Cc1ccc(N2CCC(C(=O)Nc3ccccc3OCC(F)(F)F)CC2)cc1`, the inhibition [1] was 13.4%.

`Cn1cc(CNC(=O)c2ccccc2[C@@H]2CCCCN2)cn1` showed an inhibition (Thailand/16681/1984, Concentration 49.5 uM, Number of replicates 2.0, Standard deviation 1.3250088302691205 %) of -2.36%, an inhibition (Thailand/16681/1984, Concentration 99.01 uM, Number of replicates 2.0, Standard deviation 0.6184423716804828 %) of -1.37% and an inhibition (Thailand/16681/1984, Concentration 198.0 uM, Number of replicates 2.0, Standard deviation 0.12536703369097324 %) of -0.243%.

`Cc1cn(-c2cc(NC(=O)C3CCN(c4ccc(C=O)cc4)CC3)cc(C(F)(F)F)c2)cn1` gave an inhibition [1] of 12.1%.

In the case of `O=Cc1ccc(N2CCC(C(=O)N3CCC(c4nc5ccccc5s4)CC3)CC2)cc1`, the inhibition [1] is reported as 14.3%.

`Cn1cc(CNC(=O)c2ccccc2CN)cn1` was tested, and the inhibition (Thailand/16681/1984, Concentration 49.5 uM, Number of replicates 2.0, Standard deviation 4.704758964680012 %) was -1.53%, the inhibition (Thailand/16681/1984, Concentration 99.01 uM, Number of replicates 2.0, Standard deviation 3.3738585950449482 %) was -6.84% and the inhibition (Thailand/16681/1984, Concentration 198.0 uM, Number of replicates 2.0, Standard deviation 1.4794083306984744 %) was -5.39%.

Molecule `c1cnc2c(CN3CCC(c4c[nH]c5cccnc45)CC3)c[nH]c2c1` has an inhibition (Thailand/16681/1984, Concentration 49.5 uM, Number of replicates 2.0, Standard deviation 2.401783006640112 %) of -4.14%, an inhibition (Thailand/16681/1984, Concentration 99.01 uM, Number of replicates 2.0, Standard deviation 2.691377880268528 %) of -3.47% and an inhibition (Thailand/16681/1984, Concentration 198.0 uM, Number of replicates 2.0, Standard deviation 2.989922552884535 %) of -1.51%.

`O=Cc1ccc(N2CCC(C(=O)N[C@@H](Cc3ccccc3)c3ccccc3)CC2)cc1` showed an inhibition [1] of 4.84%.

For `O=Cc1ccc(N2CCC(C(=O)NC[C@H]3COc4ccccc4O3)CC2)cc1`, the inhibition [1] was 15.5%.

`C#CCN(Cc1ccccc1Cl)C(=O)C1CCN(c2ccc(C=O)cc2)CC1` was tested, and the inhibition [1] was 14.7%.

With `CNC(=O)c1cncnc1NS(=O)(=O)c1ccc(Oc2ccccc2Cl)cc1` the inhibition (Thailand/16681/1984, Concentration 49.5 uM, Number of replicates 2.0, Standard deviation 1.0127526920144583 %) was 5.46%, the inhibition (Thailand/16681/1984, Concentration 99.01 uM, Number of replicates 2.0, Standard deviation 1.3865274661736828 %) was 5.75% and the inhibition (Thailand/16681/1984, Concentration 198.0 uM, Number of replicates 2.0, Standard deviation 1.0625889801550739 %) was 3.56%.

For `CNC(=O)c1cc(Br)cnc1NS(=O)(=O)c1ccc(Oc2ccccc2Cl)cc1`, the inhibition (Thailand/16681/1984, Concentration 49.5 uM, Number of replicates 2.0, Standard deviation 0.1523274770628613 %) was 20.5%, the inhibition (Thailand/16681/1984, Concentration 99.01 uM, Number of replicates 2.0, Standard deviation 0.08785965758059779 %) was 73.9% and the inhibition (Thailand/16681/1984, Concentration 198.0 uM, Number of replicates 2.0, Standard deviation 0.12988512316778045 %) was 87.2%.

`CNC(=O)c1cc(C#N)ccc1NS(=O)(=O)c1ccc(Oc2ccccc2Cl)cc1` gave an inhibition (Thailand/16681/1984, Concentration 49.5 uM, Number of replicates 2.0, Standard deviation 0.4271842721165937 %) of 49.4%, an inhibition (Thailand/16681/1984, Concentration 99.01 uM, Number of replicates 2.0, Standard deviation 0.14972718509713318 %) of 88.8% and an inhibition (Thailand/16681/1984, Concentration 198.0 uM, Number of replicates 2.0, Standard deviation 0.1152868035427591 %) of 94%.

`CNC(=O)c1cc(Cl)ccc1NS(=O)(=O)c1ccc(C(=O)N2CCOCC2)cc1` showed an inhibition (Thailand/16681/1984, Concentration 49.5 uM, Number of replicates 2.0, Standard deviation 0.9242131636205312 %) of 0.016%, an inhibition (Thailand/16681/1984, Concentration 99.01 uM, Number of replicates 2.0, Standard deviation 0.5448647637736805 %) of 0.743% and an inhibition (Thailand/16681/1984, Concentration 198.0 uM, Number of replicates 2.0, Standard deviation 0.08706358790592401 %) of 3.74%.

With `C[C@H]1COCCN1C(=O)c1cc(Cl)ccc1NS(=O)(=O)c1ccc(Oc2ccccc2Cl)cc1` the inhibition (Thailand/16681/1984, Concentration 49.5 uM, Number of replicates 2.0, Standard deviation 1.11087224122176 %) was 42.6%, the inhibition (Thailand/16681/1984, Concentration 99.01 uM, Number of replicates 2.0, Standard deviation 0.41977451897359047 %) was 79.8% and the inhibition (Thailand/16681/1984, Concentration 198.0 uM, Number of replicates 2.0, Standard deviation 0.050716482924917095 %) was 92.9%.

In the case of `CCc1ccc(NS(=O)(=O)c2ccc(Oc3ccccc3Cl)cc2)c(C(=O)NC)c1`, the inhibition (Thailand/16681/1984, Concentration 49.5 uM, Number of replicates 2.0, Standard deviation 2.280534278494396 %) is reported as 20.1%, the inhibition (Thailand/16681/1984, Concentration 99.01 uM, Number of replicates 2.0, Standard deviation 1.9533776277108892 %) is reported as 35.5% and the inhibition (Thailand/16681/1984, Concentration 198.0 uM, Number of replicates 2.0, Standard deviation 2.0141203401343657 %) is reported as 57.1%.

`CNC(=O)c1cc(Cl)ncc1NS(=O)(=O)c1ccc(Oc2ccccc2Cl)cc1` gave an inhibition (Thailand/16681/1984, Concentration 49.5 uM, Number of replicates 2.0, Standard deviation 0.003826975991637689 %) of -0.629%, an inhibition (Thailand/16681/1984, Concentration 99.01 uM, Number of replicates 2.0, Standard deviation 0.08610681229787821 %) of -0.288% and an inhibition (Thailand/16681/1984, Concentration 198.0 uM, Number of replicates 2.0, Standard deviation 0.5032468582115982 %) of 12.6%.

For `CNC(=O)c1nc(Cl)ccc1NS(=O)(=O)c1ccc(Oc2ccccc2Cl)cc1`, the inhibition (Thailand/16681/1984, Concentration 49.5 uM, Number of replicates 2.0, Standard deviation 0.5855266102241418 %) was 6.34%, the inhibition (Thailand/16681/1984, Concentration 99.01 uM, Number of replicates 2.0, Standard deviation 0.14494638377684543 %) was 6.62% and the inhibition (Thailand/16681/1984, Concentration 198.0 uM, Number of replicates 2.0, Standard deviation 0.056926230997118174 %) was 4.4%.
